The values that follow come from ChEMBL document CHEMBL3988442, “University of Dundee, Small-Polar-MMV Screening Library” (2021).

Structures are written as SMILES. Out of some 48,000 compounds screened, about 13,000 (27%) showed an effect of 50% or more. Some of the results follow.

This assay relates to Wolbachia pipientis. Put plainly: Anti-Wolbachia Cell-Based Screen. In kind it is functional. As to conditions: 5 µM. Also on record: scale not given: in the data most compounds retested in dose-response had high values.
On to `COc1ccc(C(=O)N2CCN3C(=O)CNC(=O)[C@@H]3C2)cc1`, for which the “Percent Effect” value was -1.212%.

For `CS(=O)(=O)c1nnc(NC(=O)CCc2cc(F)ccc2F)[nH]1`, the “Percent Effect” value was -16.39%.

In the case of `Cn1cccc1CNCC1CCCn2cc(C(C)(C)C)nc21` (stereo unspecified), the “Percent Effect” value was 4.297%.

Consider `O=C(CCc1ccsc1)N1CCC(Cc2ccc(CO)cc2)C1` (stereo unspecified), for which the “Percent Effect” value is recorded as -8.756%.

For the compound `CC1CN(C(=O)NCCn2ccnc2)CCO1` (stereo unspecified), the “Percent Effect” value was -11.62%.

With `CN(c1ncnc2ccccc12)C1CCCN(c2cccnn2)C1` (stereo unspecified), the “Percent Effect” value is recorded as 80.98%.

`Cc1cccc(S(=O)(=O)N2CCCC3(CCCN3S(C)(=O)=O)C2)c1` (stereo unspecified): the “Percent Effect” value is recorded as 110.4%.

`CN(Cc1cccs1)C1CCC[C@@H]2CN(C(=O)c3cnccn3)C[C@H]12.O=C(O)C(F)(F)F` (stereo partly specified): the “Percent Effect” value is reported as 14.26%.

Take `CC(C)CC(=O)NCCn1nc(C2CCNC2)c2cccnc21.Cl` (stereo unspecified): the “Percent Effect” value was found to be 97.32%.

In the case of `CC(C)(C)c1n[nH]cc1CNC1CCC(C(F)(F)F)CC1.Cl` (stereo unspecified), the “Percent Effect” value was 89.77%.

Regarding `Cc1cnn(CCNCc2csc(-c3cccs3)n2)c1`, the “Percent Effect” value is given as -4.856%.

In the case of `Cc1ccc(-c2ccsc2C(=O)NC2CCS(=O)(=O)C2)cc1` (stereo unspecified), the “Percent Effect” value worked out at -8.809%.

`Cl.c1cc(CNCc2ccnc(N3CCCC3)c2)c2c(c1)OCCO2`: the “Percent Effect” value is listed as 3.03%.

Regarding `COC(=O)[C@H]1CCCCN1C(=O)c1cccc(-n2cccn2)c1`, the “Percent Effect” value is listed as -1.168%.

As to `CCc1cc(CNC(=O)c2cc(NC(=O)C(C)C)ccc2Cl)[nH]n1`, the “Percent Effect” value is -9.115%.

Consider `NC(=O)CN1CCC(NC2CSCCc3ccccc32)CC1` (stereo unspecified), for which the “Percent Effect” value is -6.664%.

With `COc1cccc(N2CCN(Cc3cc(C)cc(F)c3)CC2=O)c1`, the “Percent Effect” value came out at 130.9%.

Turning to `O=C1NCCN1C1CCN(Cc2nc(-c3ccoc3)no2)CC1`, the “Percent Effect” value came out at 0.168%.

With `O=C(O)C(F)(F)F.O=C(O)C(F)(F)F.c1cncc(COCC2CC[C@H]3[C@H](CCN3CC3CCOCC3)O2)c1` (stereo partly specified), the “Percent Effect” value turned out to be -3.08%.

For `CCOc1ccc(-c2nc(C(=O)NCC3CCOC3)cs2)cc1` (stereo unspecified), the “Percent Effect” value turned out to be 120.1%.

As for `CC(=O)NCCNc1cc(C)nc2cc(C)nn12`, the “Percent Effect” value is reported as -17.81%.

On to `N#CCCCN1CCCC1Cc1ccccc1` (stereo unspecified), for which the “Percent Effect” value is -5.887%.

Turning to `CCn1ccnc1C1CCN(Cc2cccc(Cl)c2)CC1`, the “Percent Effect” value is reported as 9.663%.

Regarding `Cc1csc(CNC(=O)NC2CCN(c3ncccn3)CC2)n1`, the “Percent Effect” value is recorded as 3.023%.

As for `CC(C)(C)c1n[nH]c(C2CN(Cc3ncc[nH]3)CCO2)n1` (stereo unspecified), the “Percent Effect” value is reported as -4.416%.

As to `O=C(C1CC(F)(F)C1)N1C[C@@H]2CN(Cc3ccsc3)CCO[C@@H]2C1.O=C(O)C(F)(F)F`, the “Percent Effect” value is listed as 8.794%.

On to `NC(c1ccc(F)cc1)c1cccs1` (stereo unspecified), for which the “Percent Effect” value was 14.08%.

As to `CCn1c(C)nnc1CN(C)C1CCN(Cc2nnc(C3CC3)o2)C1` (stereo unspecified), the “Percent Effect” value is given as 99.37%.

With `CCOCCCC(=O)Nc1[nH]nc(-c2ccncc2)c1C`, the “Percent Effect” value was 17.32%.

In the case of `O=C(CCn1cncn1)N1CCCC1c1noc(C2CC2)n1` (stereo unspecified), the “Percent Effect” value was determined as 89.8%.

Consider `O=C(CCn1cc(Cl)cn1)N1CCN(CCOc2ccccc2)CC1`, for which the “Percent Effect” value is listed as -6.646%.

Consider `CCn1c(N)nc2cc(C(=O)N3CCN(c4ccncc4)CC3)cnc21`, for which the “Percent Effect” value is -2.234%.

As for `CC(=O)Nc1nc(C(=O)N2CCCC2Cn2cc(C)cn2)cs1` (stereo unspecified), the “Percent Effect” value worked out at -2.697%.

For the compound `C=C(C)CN(CC)S(=O)(=O)c1ccccc1C#N`, the “Percent Effect” value was -2.977%.

On to `CSc1cccc(CN(C)C(=O)CN2CCN(c3ncccn3)CC2)c1`, for which the “Percent Effect” value is -6.038%.

Turning to `CC(CCNC(=O)N1CCC1)N(C)C(=O)OC(C)(C)C` (stereo unspecified), the “Percent Effect” value was -2.382%.

`CC1CCN(c2cc(CCC3CCCN3)ncn2)CC1.Cl` (stereo unspecified): the “Percent Effect” value stood at 81.62%.

Take `CN1C[C@H](O)[C@]2(CCN(Cc3ccc(OC(F)(F)F)cc3)C2)S1(=O)=O`: the “Percent Effect” value turned out to be 118.4%.

Turning to `CNc1ncc(-c2ccc(NC(=O)[C@@H]3CCCCN3)cc2)cn1`, the “Percent Effect” value amounted to 112.9%.

As for `COc1cc(CN(C)C(=O)NCc2nccs2)ccc1SC`, the “Percent Effect” value came to -21.32%.

With `CCN1CCN(c2ccc(CNC(=O)c3ccc(Cl)o3)cn2)CC1`, the “Percent Effect” value was determined as 4.733%.

For `Cc1ccc(NC(=O)c2cccc(OCc3nnnn3C)c2)nc1`, the “Percent Effect” value was determined as 97.4%.

Regarding `Cc1noc(C)c1CNCC1CCN(CC(O)c2ccccc2)CC1` (stereo unspecified), the “Percent Effect” value was determined as 0.6409%.

`CN(CC1CCN(CCO)CC1)CC(O)c1ccc(F)cc1` (stereo unspecified): the “Percent Effect” value is listed as 8.04%.

With `CC(C1CCN(Cc2c(Cl)cncc2Cl)CC1)N1CCN(C)CC1` (stereo unspecified), the “Percent Effect” value is recorded as -10.06%.

Regarding `O=C(c1cccc(F)c1F)N1CCn2c(nnc2C(F)(F)F)C1`, the “Percent Effect” value is recorded as -8.426%.

As to `O=C(c1ccc(Cl)cc1)N1CCn2c(nn(-c3cccc(Cl)c3)c2=O)C1`, the “Percent Effect” value is on record as 114.6%.

On to `Cc1noc(C)c1C(=O)N1CC[C@H]2C[C@@H](c3nccs3)O[C@@H]2C1`, for which the “Percent Effect” value was found to be -4.112%.

As for `CCS(=O)(=O)N1C[C@@H](c2nnc(C)o2)C[C@H]2OCC[C@H]21`, the “Percent Effect” value is 1.952%.

With `NC(=O)c1ccccc1Oc1cccc(C2CCCNC2)n1` (stereo unspecified), the “Percent Effect” value amounted to 178.3%.

On to `Cn1cc(CN2CC[C@@H]3[C@@H](CO[C@H]3CNC(=O)c3ccco3)C2)cn1.O=C(O)C(F)(F)F.O=C(O)C(F)(F)F`, for which the “Percent Effect” value is recorded as 86.49%.

Consider `CC(C)N1[C@H](Cn2cncn2)C[C@@H]2CN(Cc3cccs3)CC[C@@H]21.O=C(O)C(F)(F)F`, for which the “Percent Effect” value is on record as 3.978%.

Take `CCc1ccccc1C(=O)N1CCCC1CC(=O)c1cnn(C)c1` (stereo unspecified): the “Percent Effect” value stood at 88.86%.

Consider `CSCCC(NC(N)=O)C(=O)Nc1ccc(-n2cccn2)nc1` (stereo unspecified), for which the “Percent Effect” value turned out to be -4.081%.

In the case of `CCCS(=O)(=O)N1C[C@@H](c2nc(C)no2)C[C@H]2OCC[C@H]21`, the “Percent Effect” value worked out at 120.5%.

On to `COCCN1C=NC2(CCC(C(=O)Nc3ccc(C)cc3)CC2)C1=O` (stereo unspecified), for which the “Percent Effect” value worked out at -4.018%.
